Source: PubChem BioAssay AID485314 (National Center for Advancing Translational Sciences (NCATS), 2010)
The whole screen tested about 340,000 compounds, of which about 4,500 (1.3%) were called active. Entries that show only a call come without a potency. About 5% were inconclusive and are not listed. Calls follow the shape of the dose curve; as a rule, active = well fitted inhibition curve with a large enough effect; inconclusive = small, poorly fitted or top-dose-only effect, or another doubt; inactive = no such curve, though single readings can be large or run the other way. This excerpt belongs to a sample that is enriched for actives.

molecular target: DNA polymerase beta (Homo sapiens) (UniProt P06746); assay: qHTS Assay for Inhibitors of DNA Polymerase Beta; conditions: Pol beta primer extension/strand displacement, fluorescence kinetic; series mostly up to 114 µM
Procedure, shortened: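 Enzyme-only controls used 10 nM Pol beta; buffer lacking enzyme served as negative control. Compound preincubated 15 min, then 50 nM substrate added; 0 and 10 min reads at room temperature.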
Potency is read from the fitted curve at half-maximal effect.

Structure (SMILES) | Potency
CCCCOC(=O)CSc1ncnc2sc3c(c12)CCC(C)C3 (stereo not drawn) | inactive
C/C(=N\NC(=O)c1ccccc1F)c1ccccn1 | inactive
Cc1coc2c(O)cc3c(c12)OC1(N2CCCCC2)C(=O)NCCCC31 (stereo not drawn) | 50.1 µM (active)
CCCCCOc1ccc(/C=C/C(=O)NCCc2nc3ccccc3[nH]2)cc1OC | 15.8 µM (active)
COc1ccccc1-c1cc2nc(C)c(CCC(=O)O)c(C)n2n1 | inactive
Fc1ccc(C(Nc2ccc(Cl)c(C(F)(F)F)c2)c2nnc(-c3ccccc3)o2)cc1 (stereo not drawn) | inactive
O=C(O)c1ccc(Nc2nc(-c3ccccc3)c3cc(Br)ccc3n2)cc1 | inactive
CCOC(=O)c1ccc(NC(=O)Cn2c(=O)cc(C)c3c(C)nn(-c4cccc(F)c4)c32)cc1 | inactive
COc1ccc(-c2cc(C(=O)NCc3cc(OC)c(OC)c(OC)c3)[nH]n2)cc1 | inactive
CC(C)CNC(=O)COC(=O)/C=C/c1ccccc1[N+](=O)[O-] | inactive
CCc1ccccc1NS(=O)(=O)c1ccc2nc(-c3ccccc3)[nH]c2c1 | inactive
O=c1cc2nc(-c3ccccc3)nc(SCCOc3ccc(Cl)cc3)n2[nH]1 | 20 µM (active)
COC(=O)c1ccc2c(c1)N(CC(=O)Nc1ccc(C)c(C)c1)C(=O)c1ccccc1S2 | inactive
COc1ccc(CNC(=O)C(Cc2ccccc2)n2cccc2)cc1 (stereo not drawn) | inactive
CC(C)c1nc2oc3c(N4CCN(C)CC4)ncnc3c2c2c1CCC2 | 12.6 µM (active)
NC(=O)c1ccc(NC(=O)COC(=O)C(Cc2ccccc2)NC(=O)c2ccccc2)cc1 (stereo not drawn) | inactive
COc1cc(OC)c(C2C=C(C(=O)O)Nc3ncnn32)cc1OC (stereo not drawn) | inactive
Cc1cccc(NC(=O)c2nnn(CC(=O)Nc3ccc(C(C)C)cc3)c2N)c1C | inactive
CCc1ccc(CN(Cc2ccco2)C(=O)COc2ccc(Cl)c(C)c2)cc1 | inactive
CCOC(=O)c1c(NC(=O)c2ccc(S(=O)(=O)N(CC)CC)cc2)sc2c1CCCCC2 | inactive
Cc1csc2nc(COC(=O)c3ccccc3NC(=O)c3ccccc3Cl)cc(=O)n12 | inactive
CCOc1cc(-c2nnc(SCC(=O)NC3CCCC3)nc2-c2ccc(OC)c(OCC)c2)ccc1OC | inactive
COc1ccccc1C(=O)OCc1cc(=O)n2nc(-c3cccs3)sc2n1 | 17.8 µM (active)
Cc1ccc2nc(/C(C#N)=C/c3ccc(-c4ccc(C(=O)OC(C)C)cc4)o3)[nH]c2c1 | 28.2 µM (active)
CCCCCn1c(=O)[nH]c2cc(C(=O)NCCN(C)CCCC)ccc2c1=O | inactive
COc1cccc(/C=N/NC(=O)c2[nH]nc3c2CCc2ccccc2-3)c1O | 8.91 µM (active)

Structure (SMILES) | Potency
Cc1ccccc1-c1nc(CS(=O)(=O)CC(=O)Nc2cc(Cl)cc(Cl)c2)c(C)o1 | inactive
COc1ccc(C)cc1Nc1nc2ccccc2c2nnc(C)n12 | inactive
CCOC(=O)C(Cc1ccc(N)cc1)N1C(=O)c2ccccc2C1=O (stereo not drawn) | inactive
Cc1ccc(O)c(/C=N/NC(=O)COc2ccc3c(C)cc(=O)oc3c2)c1 | 22.4 µM (active)
Cc1ccccc1OCCOc1ccc([N+](=O)[O-])cc1/C=N/n1cnnc1 | inactive
CCOc1ccc(-n2c(SCC(=O)NCc3ccccc3)nc3n[nH]c(C)c3c2=N)cc1 | 25.1 µM (active)
CCOC(=O)c1ccc(NC(=O)c2c(NCc3cccs3)sc3c2CCCC3)cc1 | inactive
O=C(CSc1nc(=O)[nH]c2c1CCCC2)Nc1cc(C(F)(F)F)ccc1Cl | inactive
Cc1cc(C)c(/C=C/c2onc(C)c2S(=O)(=O)N2CCC(C(=O)Nc3ccc(Cl)cc3C)CC2)c(C)c1 | inactive
Cc1cccc(NC(=O)NC2(C)CCS(=O)(=O)C2)c1 (stereo not drawn) | inactive
O=C(CSC(=S)N1CCOCC1)c1cc(Br)cc(Br)c1O | 31.6 µM (active)
COCCNC(=O)CSc1nc(-c2ccccc2)[nH]c1-c1ccc(C)cc1 | inactive
O=C(c1ccc(C(F)(F)F)cc1)C1CCCN(C(=O)c2csnn2)C1 (stereo not drawn) | inactive
COc1cccc(OCc2cc(/C=N/NC(=O)c3nc(Cl)c(Cl)c(N)c3Cl)ccc2OC)c1 | inactive
O=C(NCc1ccc2c(c1)CCN2C(=O)c1ccccc1)Nc1cc(F)ccc1F | inactive
Cc1ccc(C(=O)NNC(=O)c2cccs2)cc1 | inactive
CSc1nn(Cc2cccc(C)c2)c(N)c1S(=O)(=O)c1ccccc1 | inactive
Cc1nc(SCCOc2ccc(Cl)cc2)[nH]c(=O)c1Cc1ccccc1 | inactive
O=C(COC(=O)c1cnc(Cl)c(Cl)c1)NCc1ccco1 | 25.1 µM (active)
O=C(Nc1ccc2nc(SCC(=O)N3CCCc4ccccc43)sc2c1)c1ccc(Cl)cc1 | inactive
CCc1ccc(NC(=O)COC(=O)c2cccs2)cc1 | inactive
COc1ccc(N(Cc2cc3ccc(C)cc3[nH]c2=O)S(=O)(=O)c2ccccc2)cc1 | inactive
CCOc1ccc(Nc2c(S(=O)(=O)c3ccccc3)cnc3ccccc23)cc1 | inactive
Cc1ccc(N2NC(=O)/C(=C/C=C/c3ccco3)C2=O)cc1C | 35.5 µM (active)
O=C(Nc1ccc(S(=O)(=O)N2CCCCC2)cc1)c1cnccn1 | inactive
Cc1ccc(C)n1C(Cc1ccccc1)C(=O)O (stereo not drawn) | 10 µM (active)

Structure (SMILES) | Potency
Cc1cc(NC(=O)c2cccc(Cl)c2)ccc1-c1cc2ccccc2oc1=O | inactive
CCOC(=O)C(Cc1ccccc1)NC(=O)CCC(=O)c1ccc(OC)cc1 (stereo not drawn) | inactive
COc1cccc(CNS(=O)(=O)c2ccc3c(c2)CC(C)N3C(=O)C2CCC2)c1 (stereo not drawn) | inactive
COc1ccc(NC(=O)Cn2nnc(C(=O)NCCc3ccc(OC)c(OC)c3)c2N)cc1 | inactive
Cc1ccc(S(=O)(=O)N2CCCc3cc(NS(=O)(=O)c4cc(C)ccc4C)ccc32)cc1 | inactive
COc1ccccc1CN1CCC(CNC(=O)c2cnn(-c3cccc(Cl)c3)c2C2CCN(C(=O)OC(C)(C)C)CC2)CC1 | inactive
CCn1c2c(c(=O)n3ncc(C(=O)N4CCN(c5ccccc5)CC4)c13)CN(Cc1ccc(OC)cc1)CC2 | inactive
Cc1ccc(C(=O)NC(C)c2ccccc2)cc1Br (stereo not drawn) | inactive
CCC(c1nnnn1C1CCCC1)N1CCN(C(=O)c2ccco2)CC1 (stereo not drawn) | 44.7 µM (active)
Cc1sc(C2C(C#N)=C(N)N(c3cccc(Cl)c3)C3=C2C(=O)CCC3)cc1CN1CCOCC1 (stereo not drawn) | inactive
NNC(=O)C1CCCn2c1nc1sc3c(c1c2=O)CCCC3 (stereo not drawn) | inactive
COc1ccc(OC)c(NC(=O)CSc2nc3ccccc3nc2N2CCCCC2)c1 | inactive
CS(=O)(=O)N(CC(=O)NCc1ccco1)c1ccc2c(c1)OCO2 | 50.1 µM (active)
CC(C)CNC(=O)COC(=O)/C=C/c1ccco1 | 28.2 µM (active)
O=c1[nH]c2ccccc2n2c(-c3ccccc3)nnc12 | 39.8 µM (active)
Cc1cccc(NC(=O)CN(c2ccc(C(C)C)cc2)S(=O)(=O)c2c(C)nn(C)c2C)c1C | inactive
C[N+](C)(CCCCCC[N+](C)(C)CCCN1C(=O)c2cccc3cccc(c23)C1=O)CCCN1C(=O)c2cccc3cccc(c23)C1=O | 2.38 µM (active)
Cc1cccc(NC(=O)C2CC(=O)OC23CCCC3)c1 (stereo not drawn) | 28.2 µM (active)
COCCCn1c(Cc2csc(Nc3cccc(Cl)c3)n2)nnc1SCC(=O)OC1CCCCC1 | 44.7 µM (active)
COc1cccc(NC(=O)CN2C(=O)c3ccccc3Sc3ncccc32)c1 | inactive
CCOC(=O)C1CCN(c2csc3ccc(C)cc3c2=O)CC1 | inactive
CCS(=O)(=O)C1=NSC2=NC(=O)/C(=C\c3cc(C)n(-c4cccc(OC)c4)c3C)C(=N)N21 | inactive
CCOC(=O)c1c(NC(=O)/C=C/c2ccco2)sc(C)c1C | inactive
Cc1cccc(C)c1Nc1nnc(SCC(=O)Nc2sccc2C#N)s1 | inactive
CC(C)(C)c1ccc(C(=O)NCC(c2ccc(Cl)cc2)N2CCOCC2)cc1 (stereo not drawn) | inactive
COc1ccc([N+](=O)[O-])cc1NC(=O)COC(=O)/C=C/c1ccco1 | inactive

Structure (SMILES) | Potency
N#Cc1ccsc1NC(=O)CN1CCCCC1 | inactive
COc1cccc(-c2nnc3n(CCc4ccccc4)c(=O)c4ccccc4n23)c1O | inactive
COc1cc(OC)c(NC(=O)Cc2ccc(-n3c(C)nc4cccnc43)cc2)cc1Cl | inactive
Cc1ccc(Cn2c(CNC(=O)Cc3cccc(C)c3)nc3cccnc32)cc1 | inactive
CC1CN(C(=O)N2CCC(C(=O)NCc3cccs3)CC2)c2ccccc2O1 (stereo not drawn) | inactive
CN=C1S/C(=C\c2ccc(Sc3ccc(Cl)cc3)o2)C(=O)N1C | inactive
C/C(=N\NC(=O)Cc1ccc(Cl)cc1)c1ccccn1 | inactive
CCOCCn1c(C(C)C)nc2ccccc21 | inactive
Cc1ccc(-c2nc3cccc(C)n3c2Nc2ccc3c(c2)OCCO3)cc1 | inactive
COc1ccc(NC(=O)COCc2cc(-c3ccco3)on2)cc1 | inactive
COc1ccc(C(=O)Nc2cccc(C(=O)OCc3cc(=O)n4c5c(sc4n3)CCCC5)c2)cc1 | inactive
O=C(NCCc1ccc(Cl)cc1)c1ccc2c(c1)N(Cc1ccc(F)cc1)C(=O)CS2 | inactive
Cc1cccc(NC(=O)CSc2nnc(-c3ccco3)o2)c1 | inactive
C/C=C(/C)C(=O)Nc1cccc(C2=NOC3(C2)C[C@@H](C(N)=O)N(C(=O)C2(C)CC2)C3)c1 (stereo partly drawn) | inactive
CC(C)(C)c1ccc(C(=O)Nc2ccc3c(c2)CCCN3C(=O)c2cccs2)cc1 | inactive
CCOc1ccc(NC(=O)CSc2c3c(nc4ccccc24)CCCC3)cc1 | inactive
Cn1c(=O)c2c(-c3ccccc3Br)n(Cc3ccccc3)cc2n(C)c1=O | inactive
Nc1nc(NCC(=O)O)nc(N2CCCCCC2)c1[N+](=O)[O-] | inactive
O=c1cc(C(F)(F)F)[nH]c(=O)n1C1CCCCC1 | inactive
CCN1/C(=C\c2ccc3ccccc3[n+]2CC)Sc2cc(C)ccc21 | 25.1 µM (active)
CCc1nnc(NS(=O)(=O)c2ccc(NC(=S)NC(=O)c3cccs3)cc2)s1 | inactive
COc1ccc(/C=C/C(=O)c2cc(Br)ccc(=O)c2O)cc1 | 50.1 µM (active)
N#Cc1c(-c2ccccc2)cc(-c2ccccc2)nc1SCC(=O)O | inactive
CSc1ccccc1NC(=O)CCS(=O)(=O)c1nc(-c2cccs2)cc(C(F)(F)F)n1 | inactive
CCOc1ccc(Nc2ncnc3scc(-c4ccc(OC)cc4)c23)cc1 | inactive
